The whole screen tested about 53,000 sequences, of which about 3,700 (7%) were called active. Only a selection was taken, and actives are over-represented in it overall. Values without a mark were called inactive.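 How the source made its calls: active means gene knockdowns whose robust z-score for IL-1 alpha signal is at least 2 or at most -2, so actives lie on both sides; inactive means the rest.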

The nature of this assay: Components of the Cytosolic LPS Sensing Pathway: Gene Identification via Genome-wide siRNA Screen.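 Further: robust z of the log signal after scaling to non-targeting control siRNA wells of the plate.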 To be noted: RAW264.7 macrophages, IL-1a HTRF, actives lie on both sides, screened at 100 nM (by protocol), cells primed 5 h with Pam3CSK4 first. The method in brief:
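Three distinct siRNAs per gene were tested singly at 100 nM in RAW264.7 macrophages. Following Pam3CSK4 priming and 24 hour LipidA transfection, IL-1a secretion was read by HTRF.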
On to GCUUACUAAUGCGGAUUACTT against 5330438D12Rik, for which the z-score was -2.41 (active).
Regarding GGCCUUCCUCUUCUGCUUATT against Csf3r, the z-score is 0.157.
Next, GGGAACUUCCUUGAGAAGATT against Mgat4d: 0.654; CCCUAUGGACUGAGUUUGUTT against Olfr183: -0.036; GGAUGAACUCAUGAGAGCCTT against Cyb5r4: -0.323.
As to GCUUUAUCCACAGGUGCCATT against Olfr1350, the z-score is -1.9.
On to GGCCUGCUUUGUUCUGAAUTT against Olfr846, for which the z-score is -2.53 (active).
As for GGUCUCAGACACCUGACUCTT against Opa3, the figure is 1.53; as for GGCCAAACUGGAUUACUUATT against Tmprss11c, 1.26.
Next, CGCAGGUAUACAGGACUGCTT against Rhox8: 2.33 (active).
Regarding GGCUUGGUGAGCUACCUACTT against Wdr62, the z-score was -0.839.
As for GCUGCACCAUCAAUUCCCATT against Vpreb3, the figure is -1.63; as for GUUGCCAGAUUUGGAUAUUTT against Abcg5, 0.664.
GGCGUACGUAGACAAGUACTT against Scaf11: the z-score is -2.23 (active).
Turning to GGUCACUGAAUUGUCAAUCTT against Polr3h, the z-score was 0.773.
Next, GGGUGACAUGAUUUUAACUTT against Fbh1: -0.727; GCUGUCCAAGUACGAGACATT against Atoh7: 0.0721; GAAUUGUCUUACUUGGAAATT against Gimap4: 2.05 (active).
As for GGAUGUUUGGACAUCAUUUTT against 2610002M06Rik, the z-score is 0.204.
As for GGCUAAAUUCUACUUGAUATT against Ppfibp1, the z-score was -1.89.
Take GCCAGUGGUAUCUGGAAGUTT against Brca2: the z-score is 0.0865.
As for GGGCUUUCUCCAAUCGUAATT against Gm4876, the figure is 0.603.
As for GGCAACUUAAGUUUUACAGTT against Tmem170, the z-score was -0.898.
As for CCCUUUCGGGCAAUGGACUTT against Olfr986, the figure is -0.0157; as for GCUAGACCUAAGGAGCAAATT against Axin1, 3.59 (active); as for GGCCCUUACUUCCACAUCATT against Fam104a, -0.711.
GGCCCUCAAACAGUGCAAATT against Chchd10: the z-score is 2.09 (active).
In the case of CCUGUGUUUCAGUUUGGUATT against Clptm1l, the z-score was 0.549.
Next, GCCAAACUUAGCGUGCUCATT against Dgkk: 0.607; CCGUAAGUCUCGGAUCUCCTT against Plcxd1: 0.373; CCAUCAGGGUUACAAGUACTT against 6030458C11Rik: -2.46 (active).
In the case of CCGAAAAUGGUUAGGACAUTT against Kynu, the z-score was 1.44.
GGAGAUGGUCUCAUUAAGCTT against Psmd13: the z-score was -1.25.
As for CCCAACUUAAAAGUACGUUTT against Hdac5, the figure is 0.83; as for GGAUCUGACACACAUGAUCTT against Med16, 2.3 (active); as for GGGACAACGCACUCCAACATT against 1810024B03Rik, 0.904.
Consider GCUUACCUUUGGAUUCAAATT against Cd68, for which the z-score is -0.446.
On to GCUGACCUAUUCUGAUCCATT against Chchd4, for which the z-score is -0.223.
For GGACCGGUGUAAGCUUCGATT against Hinfp, the z-score was 2.05 (active).
On to GGUACUUUCGCAUCCUGCATT against Rnaseh2b, for which the z-score is -0.397.
For GCUUUGAUGGAUUCUAAUCTT against Htt, the z-score is 1.09.
Regarding ACAAAUCCACGUGCAAUGUTT against Cyp2d9, the z-score is 0.943.
For the sequence GCUCAGUGGACAUGCUCUATT against Hpse, the z-score was -0.502.
In the case of GGAUUCUGAACCUUACAGATT against Hoxd9, the z-score is 1.61.
As for GGAUGCAGUACGAAAUUCUTT against Psmd1, the z-score is -2.93 (active).
Take GGAGAAAUAAGUGCAGGUGTT against Rhox2a: the z-score was -0.622.
Take GGCCUUUACACGUGAGUCUTT against Zfp420: the z-score is -0.864.
In the case of GGGCUCUUGCCAGAAAACGTT against Rsph3a, the z-score is -0.524.
Consider CCUAUACCCUGGAAAGGCATT against Pigz, for which the z-score was 1.59.
Next, GGAACCUAAACGAACAAGGTT against Col6a2: 2.18 (active).
With GGAGCUCUUCCAGUUGUUUTT against Khk, the z-score is -1.51.
Consider GGUCAAGAGUGCCCUAAAATT against Olfr398, for which the z-score was -1.63.
Next, GCUCACAACAUGAGAGUCATT against Atp6v0e: -0.539; GCCGUACUUCGUCAAGCUATT against Ung: 0.395; GCUGGCUUCAUUUUACUUATT against Degs1: 0.126.
Take GGAGUUUGCCAGUGAAUUUTT against Ptpn22: the z-score is -0.603.
GGUGCAUUUUGUCUAUGAUTT against Lamp5: the z-score is -2.04 (active).
Turning to GGAAACCUGGAAACAGUUUTT against Apol7c, the z-score was 0.377.
For GGUUAUGGUAUUAACAGGUTT against Slc17a4, the z-score is 0.112.
As for GCCACAACUUAAUUUUCUGTT against Nav3, the figure is -0.305; as for CCAUGGGCCUACCAAACAGTT against Celf2, -1.86.
Take GGAUUGUGCAGAGCAUCUGTT against Card14: the z-score is -1.45.
Take GCUUCUAGUCAACAUCCAGTT against Klf15: the z-score was 2.07 (active).
As for GGAAAUGUACCUGUUUGUUTT against Dnase1l2, the z-score was 0.928.
GGUGUCUUUGCUCUUAAUUTT against Sike1: the z-score was 0.277.
Take GGCCCAAGAGAUUGAUCAATT against Ivd: the z-score was -0.565.
For the sequence GCUUAUUUGUGGUACACGGTT against D030056L22Rik, the z-score was 0.112.
As for GGGCCAGCAAGGAAAGAAUTT against Pitx2, the z-score is -1.37.
Turning to GGUGAAGAAGGAGACAAAGTT against Tmem43, the z-score is 0.347.
In the case of CGGAGUAAACAAUACAGUCTT against Gnmt, the z-score is 2.26 (active).
GGAACAGAGCCUUUCUCAGTT against Rnf183: the z-score is -0.153.
As for GGCUCAAGUAUGAGAAUGATT against Krt15, the figure is -0.859.
GCAUCGCAUUUAAAUAGAATT against 4833408A19Rik: the z-score is 0.965.
With GGACUGUUUACUCAGCUCATT against Slc25a33, the z-score is -2.02 (active).
As to GCUGUGUGGACAAAGUCUGTT against Clec4b1, the z-score was -0.398.
On to CCGCGUGUAUAAGUUGGUGTT against Mrpl9, for which the z-score was 1.23.
Next, UAUCGUCCACAACUACUCATT against Epn1: 1.14.
As for GCCACUGUCACUUUUGUACTT against Arl11, the figure is -1.08.
As for GCUCUGCUGUGUUAUAUGGTT against C330011M18Rik, the figure is 0.144; as for GCCAAAGUAGCAUUAGUGATT against Dip2b, -1.39; as for GGUUAUAGCAUCCUUAACUTT against Tmem208, 1.06.
As for GGUUCCACUCAACUGAAGATT against Actl7b, the z-score was -0.123.
On to GGAACUUUAUGUGGAAAGATT against Vmn1r235, for which the z-score was -0.449.
On to GGAAAUGGUAAUUUUCAGUTT against Slc25a36, for which the z-score is -0.242.
With GGACCAUGUGACAAAGCCUTT against Fam131b, the z-score was 2.16 (active).
In the case of GGCAUAACCAAAAGAAAGUTT against 4933427E11Rik, the z-score is 0.648.
Consider “GGUCGCUAUUAAGAUCAUUTT against Mark4”, for which the z-score is 0.491.
Consider GGAGACUCCUUACGGCAAATT against Bnip1, for which the z-score is 0.227.
Next, GGAAGUUAAGCAUAGUUUCTT against Flrt3: 1.15.
For GGCAAGAAACAGUCAUAAGTT against Eps8l3, the z-score was 0.404.
In the case of CCAAUUAUUAUCCAAGGGCTT against Slc16a6, the z-score is -0.0144.
With GGAGAUCACUAUGUUCUGATT against Ivd, the z-score was 1.46.
In the case of CCAAAGUUUUAUCAGUUUGTT against Gpr87, the z-score was 0.653.
For GGCUUUGAUCAGCAUGAGCTT against Pak4, the z-score is -2.07 (active).
CGUGGAAUGAAGAUUGUCCTT against Hsd17b12: the z-score is 0.284.
Next, GGAAAGGAACUAGCAACGATT against Art3: -0.642; GAAGGGACUUCAAAGUUGATT against Ndufb10: 3.3 (active); GGCCUAGCAAGGGAUUUUATT against Cep85: -2.02 (active).
Regarding GGAUGGUUACUAUCAGACUTT against Exoc3, the z-score was 0.187.
For the sequence GGAGGUGGAUCAAAUGGCATT against Gnrh1, the z-score was -0.667.
Regarding GCUAUAGGGACCUCUGUCATT against Cdh5, the z-score is -2.72 (active).
In the case of GCUGAAUCACUACCAGUCATT against Zfp462, the z-score is 1.27.
Consider GACCACCAGAAAGUUUCACTT against Lfng, for which the z-score was 0.339.
For CCGUAGCGAGACUUACAUCTT against Asic3, the z-score was 1.88.
Regarding GGAAGGAAACUACGAAGGUTT against Edn1, the z-score is -0.534.
Next, GCUCUGACCAUCCUUAGCUTT against Olfr938: -2.62 (active).
Consider CGAGCUUUCACUGCUACAGTT against Ppargc1b, for which the z-score was -1.35.
On to GGAGAGUCAAGUCUUUUCUTT against Dnal4, for which the z-score was 0.0546.

The record behind these values is PubChem BioAssay AID1508600 (Functional Genomics Laboratory (NCATS/FGL), 2020).
